Screens from PubChem BioAssay.
PrPC surface inh – inhibitors of human cell surface prion protein PrPC, primary screen, cell-based, TR-FRET | Major prion protein (Homo sapiens), P04156 | TR-FRET read-out | inhibition, % at 13.8 µM | hit rate 0.43% among 370,000 | AID 720596, 2013; in the data active = inhibition above about 24%
RecA intein inh – Mtb RecA intein splicing inhibitors, primary screen, biochemical, fluorescence, HTS. hit rate 0.75% among 290,000. AID 2221, 2009. cell-free RecA intein splicing. inhibition, % (concentration not given with the values); in the data active = inhibition above about 30%
BJeLR lethal – MLPCN primary cell-based screen for lethality selective to Ras in HRASV12 cells; AID 1554, 2009; BJeLR (HRASV12) viability, CellTiter-Glo ATP luminescence, 48 h; hit rate 0.17% among 300,000; inhibition, % (test concentration not listed); in the data active = inhibition above about 50%
GDH-TPI counter – GDH-TPI coupling enzyme inhibitors, primary screen, artefact control for M. tuberculosis FBA inhibitor project, biochemical, absorbance, full deck | GDH-TPI coupled enzyme counterscreen, NADH absorbance | inhibition, % at 4.8 µM | hit rate 1.2% among 360,000 | AID 588335, 2011; in the data active = inhibition above about 30%
FBA Mtb inh – Mtb FBA enzyme inhibitors, primary screen, biochemical, fluorescence, strain H37Rv; purified M. tuberculosis FBA, fluorescence read-out; inhibition, % at 1 µM; hit rate 2.3% among 360,000; Fructose-bisphosphate aldolase (Mycobacterium tuberculosis (strain ATCC 25618 / H37Rv)), …; in the data active = inhibition above about 27%
Target sequence (P9WQA3 whole entry, looked up): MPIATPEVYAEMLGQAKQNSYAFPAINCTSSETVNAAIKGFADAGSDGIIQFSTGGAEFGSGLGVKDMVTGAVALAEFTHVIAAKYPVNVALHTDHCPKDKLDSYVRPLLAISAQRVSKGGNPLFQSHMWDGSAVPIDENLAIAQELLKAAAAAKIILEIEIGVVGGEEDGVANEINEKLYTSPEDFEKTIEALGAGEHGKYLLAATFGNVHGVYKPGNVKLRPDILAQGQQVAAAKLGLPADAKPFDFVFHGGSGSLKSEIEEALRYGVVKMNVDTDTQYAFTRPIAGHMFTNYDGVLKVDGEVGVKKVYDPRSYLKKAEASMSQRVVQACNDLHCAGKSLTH
GFP chromo cs – counter-screen: blocks GFP chromophore formation, dose response, counter-screen, biochemical, fluorescence, homogeneous; shares compounds with RecA intein inh; cell-free GFP chromophore formation; EC50, µM; hit rate 83% among 2,100; AID 434968, 2010; call rule not given here
Of the large screens only hits and unclear results are named; the others gave an inactive call (follow-up assays come after a bar, where shown). This is a sample that favours compounds with a hit; in the whole collection about 4.2% have one here.

COc1ccc(-c2nnn3c2Cn2c4ccccc4c(=O)n2[C@@H](C)C3)cc1	none (no result: RecA intein inh, BJeLR lethal, GDH-TPI counter, FBA Mtb inh)
Cc1ccc(S(=O)(=O)Nc2c(O)ccc3ccccc23)cc1	RecA intein inh 76 (no result: PrPC surface inh) | GFP chromo cs 3.1
Cc1nc(N)sc1C(=O)N/N=C/c1ccccc1[N+](=O)[O-]	none
COc1ccccc1-c1cccc2[nH]c3c(c12)CCN1C(=O)[C@H]2[C@H](C)ON(C)[C@H]2C[C@@H]31	none (no result: RecA intein inh, BJeLR lethal, GDH-TPI counter, FBA Mtb inh)
CC(C)(C)c1ccc(-c2nnc(SCc3cccc4ccccc34)n2Cc2ccco2)cc1	none (no result: RecA intein inh, BJeLR lethal, GDH-TPI counter, FBA Mtb inh)
CCOC(=O)N1CCC2(CC1)C(C#N)=C(N)Oc1n[nH]c(C)c12	RecA intein inh 80 | GFP chromo cs 13
C=CCc1cccc(C=NNC(=O)c2ccco2)c1O	none (no result: RecA intein inh, BJeLR lethal, GDH-TPI counter, FBA Mtb inh)
CC(C)NC(=S)NC1(C)CCS(=O)(=O)C1 (stereo not given)	RecA intein inh 47.6 | GFP chromo cs inactive
Cc1[nH][nH]c(=O)c1C(c1ccc(-c2ccc(C(=O)O)cc2)o1)c1c(C)[nH][nH]c1=O	none (no result: RecA intein inh, BJeLR lethal)
Cc1csc(NC(=O)c2ccc(COc3cccc(F)c3)o2)n1	none (no result: RecA intein inh, BJeLR lethal, GDH-TPI counter, FBA Mtb inh)
COc1ccc(/C=C/C(=O)c2ccc(O)cc2)cc1COc1ccc(F)cc1	RecA intein inh 36 | GFP chromo cs inactive
O=C(Nc1ccc(F)cc1)Nc1c(-c2ccc(F)cc2)nc2ncccn12	none (no result: RecA intein inh, BJeLR lethal, GDH-TPI counter, FBA Mtb inh)
CCc1nnc(NC(=O)c2nc(S(=O)(=O)Cc3ccccc3)ncc2Cl)s1	RecA intein inh 66 | GFP chromo cs 37
CCNC(=S)N(CCCN(CC)CC)Cc1cc2cc3c(cc2[nH]c1=O)OCO3	none
C/C(=N\N=C(/N)SC1CC(=O)N(c2ccc(Cl)cc2)C1=O)c1cccs1 (stereo not given)	none
COCCCn1c(C(=O)NCCN2CCOCC2)cc2c(=O)n3ccccc3nc21	FBA Mtb inh active
CCOC(=O)c1c(-c2cccs2)csc1NC(=O)CC(C)C	none
COC(=O)C[C@H]1CC[C@@H]2[C@@H](COc3ccc(NS(=O)(=O)c4ccccc4Cl)cc3C(=O)N2C)O1	none (no result: RecA intein inh, BJeLR lethal, GDH-TPI counter, FBA Mtb inh)
CC1=NN(c2ccccc2)C(=O)/C1=C/c1cn(C)c2ccccc12	RecA intein inh 37 | GFP chromo cs inactive
O=C(OCn1ncc(Br)c(Br)c1=O)c1ccc(F)cc1	RecA intein inh 73 (no result: PrPC surface inh) | GFP chromo cs 2.2
Cc1cc(/C=C2\NC(=O)NC2=O)c(C)n1-c1ccc(N2CCOCC2)cc1	none
Cc1ccc(OC(=O)c2ccc([N+](=O)[O-])cc2Cl)cn1	RecA intein inh 32 | GFP chromo cs 33
CSc1nnc(NC(=O)c2ccco2)s1	none
COC(=O)c1c(NC(=O)/C=C/C(=O)O)sc(C)c1-c1ccc(C(C)C)cc1	RecA intein inh 77 | GFP chromo cs 13
COc1ccc(-c2cc(=O)oc3cc(OCC(=O)NCCN4CCOCC4)ccc23)cc1	none
Cc1ccc(-c2nnc(Sc3nc4ccccc4o3)c3ccccc23)cc1	RecA intein inh 77 | GFP chromo cs 0.93
O=[N+]([O-])c1ccc(Sc2nc3ccccc3o2)c([N+](=O)[O-])c1	RecA intein inh 66 | GFP chromo cs 2
Cn1c(SCC(=O)NCCN2CCCCC2)nc2cccnc21	none (no result: RecA intein inh, BJeLR lethal, GDH-TPI counter, FBA Mtb inh)
Cn1c(SCC(=O)NCc2ccccc2)ncc(C(=O)Nc2ccccc2)c1=O	none
COc1cc(Cc2nccc3cc(OC)c(OC)cc23)c(S(=O)(=O)O)cc1OC	RecA intein inh 41.9 | GFP chromo cs inactive
CCSc1nnc(-c2ccc(Cl)cc2)c2ccccc12	none
CC(C)C[C@@H]1NC(=O)[C@H]2C[C@]3(c4ccccc4)c4ccccc4N[C@H]3N2C1=O	none (no result: RecA intein inh, BJeLR lethal, GDH-TPI counter, FBA Mtb inh)
O=[N+]([O-])c1ccc(SCCc2ccccn2)cc1	none
Cc1ccc(C2C(C#N)=C(N)Oc3n[nH]c(-c4cccs4)c32)cc1 (stereo not given)	RecA intein inh 66 | GFP chromo cs 7.6
CCN(Cc1cn(Cc2ccccc2)nn1)S(=O)(=O)c1ccc(F)cc1Br	none (no result: RecA intein inh, BJeLR lethal, GDH-TPI counter, FBA Mtb inh)
O=C(N/N=C/c1coc2ccc(Cl)cc2c1=O)c1ccncc1	none
C/C(=N\N=C(/N)SC1CC(=O)N(c2ccc(Br)cc2)C1=O)c1cccs1 (stereo not given)	none
Cc1ccc(NC(=O)c2ccc(CS(=O)(=O)Cc3ccccc3C)o2)c(C)c1	none (no result: RecA intein inh, BJeLR lethal, GDH-TPI counter, FBA Mtb inh)
Cc1ccc2c(c1)C(CS(=O)(=O)NCc1ccccc1)NC2 (stereo not given)	none (no result: RecA intein inh, BJeLR lethal, GDH-TPI counter, FBA Mtb inh)
CCN(CC)C(=O)c1ccc2c(c1)C1C(Cl)C(Sc3ccccc3[N+](=O)[O-])CC1C(C(=O)O)N2 (stereo not given)	RecA intein inh 35.9 (no result: PrPC surface inh) | GFP chromo cs 23.2
CCC(=O)OCCNc1cc(SCCC(=O)OC)c2nonc2c1[N+](=O)[O-]	RecA intein inh 45 | GFP chromo cs 26
O=C(O)/C=C/C(=O)Nc1ccc(C2(c3ccc(NC(=O)/C=C/C(=O)O)cc3)c3ccccc3-c3ccccc32)cc1	RecA intein inh 71.5 | GFP chromo cs 26.7
COc1cc(O)c([C@@H](CC(=O)N2CC(C)CC(C)C2)c2ccc3c(c2)OCO3)c(OC)c1 (stereo not given in full)	none (no result: RecA intein inh, BJeLR lethal, GDH-TPI counter, FBA Mtb inh)
O=C(CCl)Nc1cccc(S(=O)(=O)N2CCCCCC2)c1	RecA intein inh 44 | GFP chromo cs 33
N#Cc1c(Cl)c(Cl)c2nnc(-c3ccc(Br)cc3)n2c1Cl	RecA intein inh 49.0 (no result: GDH-TPI counter, FBA Mtb inh) | GFP chromo cs 5.15
CCOC(=O)c1oc2nc(CC(C)C)c3c(c2c1N)CCC3	RecA intein inh 31, FBA Mtb inh 178 | GFP chromo cs inactive
COc1ccc(N(Cc2cc(=O)[nH]c3ccccc23)C(=O)CCl)cc1	none (no result: RecA intein inh) | GFP chromo cs 15.3
Nc1c(N2CCCC2)cc(Cl)c2nonc12	RecA intein inh 69.8 (no result: PrPC surface inh) | GFP chromo cs 5.09
C/C(=N\NC(=O)Cc1cc(=O)[nH][nH]1)c1cccc([N+](=O)[O-])c1	RecA intein inh 88 | GFP chromo cs 8.8
CCSc1nnc(NC(=O)c2nc(S(=O)(=O)Cc3ccc(F)cc3)ncc2Cl)s1	RecA intein inh 85 | GFP chromo cs 21
Cc1nnc(N/N=C\c2ccc(-c3ccccc3[N+](=O)[O-])o2)n1N	RecA intein inh 50 | GFP chromo cs 39
NS(=O)(=O)c1ccc(N=Nc2ccc(=O)[nH]c2O)cc1	RecA intein inh 73 | GFP chromo cs 10
COC(=O)C1=C(C)N(Cc2ccccc2C(F)(F)F)C(=NCc2ccc(OC)cc2)NC1c1cccc(Cl)c1 (stereo not given)	none (no result: RecA intein inh, BJeLR lethal, GDH-TPI counter, FBA Mtb inh)
O=S(=O)(c1ccccc1)c1ncc(C(F)(F)F)cc1Cl	RecA intein inh 63.2 | GFP chromo cs 24.5
CCOC(=O)C1(Cc2ccccc2)CCN(Cc2ccc(C)cc2)CC1	none (no result: RecA intein inh, BJeLR lethal, GDH-TPI counter, FBA Mtb inh)
N#Cc1ncc(Cc2ccccc2)nc1C#N	RecA intein inh 82 | GFP chromo cs 5
